Screens deposited in PubChem BioAssay by several laboratories.
PostGolgi yeast – growth inhibition of a yeast mutant, post-Golgi transport screen; AID 739; 98,000 tested, 0.9% active; inhibition, % at 10 µM; post-Golgi transport phenotypic cell assay;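 also: yeast cells grown in 1536-well plates; yeast grown about 18 h at 30C before absorbance read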
CYP2C19 inhib – inhibitors of human CYP2C19. AID 778. 96,000 tested, 21% active. CYP2C19 Supersomes, luciferin-H EGE luminescence, 30 min. inhibition, % at 5 µM. P33261;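 active = CYP2C19 inhibition above a set limit at 5 µM in the primary screen, cut at about 50% in these data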
Target sequence (P33261 whole entry, looked up): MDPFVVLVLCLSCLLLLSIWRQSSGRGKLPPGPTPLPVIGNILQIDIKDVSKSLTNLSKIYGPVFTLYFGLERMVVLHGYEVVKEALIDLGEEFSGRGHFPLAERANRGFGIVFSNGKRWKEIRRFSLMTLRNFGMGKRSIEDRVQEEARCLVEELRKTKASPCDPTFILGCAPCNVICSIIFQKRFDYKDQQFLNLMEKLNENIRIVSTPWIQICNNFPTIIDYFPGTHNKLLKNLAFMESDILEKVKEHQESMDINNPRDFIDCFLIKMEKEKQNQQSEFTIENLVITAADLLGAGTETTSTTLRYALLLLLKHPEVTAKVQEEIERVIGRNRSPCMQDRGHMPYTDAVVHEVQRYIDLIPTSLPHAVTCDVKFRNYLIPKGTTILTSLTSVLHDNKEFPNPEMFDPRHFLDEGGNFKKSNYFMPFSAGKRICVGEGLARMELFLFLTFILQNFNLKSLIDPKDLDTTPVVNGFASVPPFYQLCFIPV
PostGolgi ctrl – inhibits growth of the yeast control strain | AID 738 | 98,000 tested, 5% active | efflux-deficient yeast background strain, growth absorbance A615, 16 h | inhibition, % at 10 µM
CYP2C9 act – CYP2C9 (human) activation. AID 1024. recombinant CYP2C9, luciferin-H conversion, luminescence; active compounds read high; factor 1 = untreated enzyme, 0 = blocked. 96,000 tested, 1.4% active. activation factor at 5 µM. P11712;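 active = activation factor of 2 or more for CYP2C9 at a 5 µM dose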
CYP2C19 activ – cytochrome P450 2C19 (human) activation; activation factor at 5 µM; recombinant CYP2C19, luciferin-H EGE luminescence; active compounds read high; 0 = fully inhibited enzyme, 1 = untreated enzyme; P33261; 96,000 tested, under 10 active;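 active = activation factor of at least 2 at 5 µM in the primary screen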
CYP2C9 inh – blocks human cytochrome P450 2C9 | 96,000 tested, 20% active | CYP2C9 Supersomes, luciferin-H conversion, luminescence | inhibition, % at 5 µM;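 active = blocking of liver enzyme CYP2C9 beyond about 50% at 5 µM, limit read from the data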
A number is an active result; n = inactive; x = no result given. In the library only some 32% were active in any assay of this set; here they are far more common. Rule as the data show it, unless noted: active = inhibition above about 30%; inactive = the rest.

SMILES | PostGolgi yeast | CYP2C19 inhib | PostGolgi ctrl | CYP2C9 act | CYP2C19 activ | CYP2C9 inh
COc1ccc2cc3cc(C(=O)NCC4COc5ccccc5O4)oc3nc2c1 (stereo not drawn) | n | n | n | n | n | n
Cc1oc(-c2ccccc2Cl)nc1Cn1cccc1C1=NC(c2ccccc2)CO1 (stereo not drawn) | n | n | n | n | n | 74.7
CC1=C(C(=O)Nc2cc(-c3cccc(F)c3)[nH]n2)C2(CCCCC2)OC1=O | n | 51.6 | 31.7 | n | n | 83.1
Cc1nc(-c2ccc(S(=O)(=O)N3CCCCCC3)cc2)cs1 | n | n | n | n | n | n
Cc1cccc(OCCCC(=O)Nc2nccs2)c1 | x | 75.8 | x | n | n | n
CCOC(=O)CC1C(=O)NCCN1Cc1cccc(OC)c1 (stereo not drawn) | n | n | n | n | n | 75.4
c1ccc(-c2noc(-c3ccc4c(c3)OCO4)n2)nc1 | n | 79.4 | n | n | n | 92.0
O=C(NC1CCCCC1)C(c1ccc(F)cc1)N(C(=O)c1cccs1)c1ccc2c(c1)OCO2 (stereo not drawn) | n | n | n | n | n | n
CC(=O)Oc1c(Cl)cc(Cl)cc1/C=C/c1ccc2ccccc2n1 | n | n | 54 | n | n | n
O=C1c2ccccc2C(=O)N1CCCC(=O)N1CCCc2ccccc21 | n | 83 | n | n | n | n
OC1CCN(c2ncnc3c2nnn3Cc2c(F)cccc2Cl)CC1 | n | n | n | n | n | n
O=C1CC(c2ccccc2)c2c(O)cc(O)cc2O1 (stereo not drawn) | n | 63 | n | n | n | 79
CCOc1ccc(C(C)=O)cc1COc1ccc(-n2cnnn2)cc1 | n | 97.0 | n | n | n | 78.2
Cc1ccc(C)c(-n2nnnc2SCC(=O)Nc2c(C)n(C)n(-c3ccccc3)c2=O)c1 | n | n | n | n | n | n
Cc1ccc(S(=O)(=O)N2CCC(C(=O)Nc3ccc4c(c3)OCO4)CC2)cc1 | n | n | n | n | n | n
O=[N+]([O-])c1ccccc1/C=N/N1CCN(c2ccccn2)CC1 | n | n | n | n | n | n
COc1ccc(OC)c(C2C(C(N)=O)=C(C)Nc3nc(CCCO)nn32)c1 (stereo not drawn) | n | n | n | n | n | n
O=C(O)Cn1c2c(c3ccccc31)CCCC2 | x | n | x | n | n | n
FC(F)(F)c1nc(N2CCCC2)ncc1-c1nnnn1-c1ccccc1 | n | 82 | n | n | n | 52
O=c1c(Cl)nc2cc(Cl)ccc2n1CCNc1ncc(C(F)(F)F)cc1Cl | 75.8 | 73.0 | 98.8 | n | n | n
Nc1cc(N)nc(SCCN2CCCCC2)n1 | n | n | n | n | n | n
CCNC(=O)n1nccc1C(C)Oc1ccccc1 (stereo not drawn) | n | 54.9 | n | n | n | n
CCOc1cc(-c2c(C#N)c(N)nc3c2CCCC3C)ccc1O (stereo not drawn) | n | n | 38 | n | n | n
CCCc1nnc(NC(=O)CN2C(=O)C3C4C=CC(C4)C3C2=O)s1 (stereo not drawn) | n | n | n | n | n | n
O=C(COn1nnc2ccc(Cl)cc21)NC12CC3CC(CC(C3)C1)C2 | n | n | 52 | n | n | n
SMILES | PostGolgi yeast | CYP2C19 inhib | PostGolgi ctrl | CYP2C9 act | CYP2C19 activ | CYP2C9 inh
CC1(C)CC(=O)CC(C)(C)N1OC(=O)c1ccco1 | n | n | n | n | n | n
Cn1c(=O)c2cc(S(=O)(=O)NC(C(=O)NCc3cccnc3)c3ccccc3)ccc2n(C)c1=O (stereo not drawn) | n | n | n | n | n | n
CC1CCCCN1Cc1nc2ccccc2c(=O)[nH]1 (stereo not drawn) | n | n | n | n | n | n
COc1ccc(-c2nc3ncccn3c2Nc2ccc3c(c2)OCCO3)cc1 | n | n | n | n | n | n
CCOC(=O)c1ccc(Nc2cc(C)nc(C)c2C(=O)OCC)cc1 | n | 88.8 | n | n | n | 52.3
COCCn1c(SCC(=O)Nc2ccc(S(=O)(=O)N3CCOCC3)cc2)nc2ccccc21 | n | n | n | n | n | 66
CCOC(=O)c1cn(-c2ccccc2)nc1-c1cccnc1 | n | x | n | x | x | x
Cc1cc(Oc2ccccc2)nc(SCC(=O)Nc2ccc(Cl)c(Cl)c2)n1 | n | 56 | n | n | n | 65
CCOC(=O)N1CCN(Cc2nc3c(c(=O)n(C)c(=O)n3C)n2Cc2ccc(F)cc2)CC1 | n | n | n | n | n | n
CCOC(=O)c1cc(S(=O)(=O)N2CCN(C(=O)OCC)CC2)cn1C | n | n | n | n | n | n
COc1ccc(-n2c(Cc3cccn3C)nnc2SCC(=O)NCc2ccc(F)cc2)cc1 | n | 89 | n | n | n | n
Cc1cc(C)cc(NC(=O)CSc2nnc(CNC(=O)c3cccs3)o2)c1 | n | n | n | n | n | n
CCCCn1c2c(c(=O)n(C)c1=O)C(c1ccc(OC)cc1)N1CCCCCC1=N2 (stereo not drawn) | n | n | n | n | n | n
CCn1cc(/C=N/NS(=O)(=O)c2ccc(OC)cc2)c(C)n1 | n | 87 | n | n | n | 69
COc1ccc(/C=N\NC(=O)C2=NNC(=O)C2C)cc1 (stereo not drawn) | n | n | n | n | n | n
COC(=O)C(NC=O)C(O)(Cc1ccccc1)C(F)(F)F (stereo not drawn) | n | 56.7 | n | n | n | n
Cc1cccc(NC(=O)C23CCC(C)(C2Br)C3(C)C)c1 (stereo not drawn) | n | n | n | n | n | n
CSc1nnc([C@@H](NC(=O)OC(C)(C)C)C(C)C)o1 | n | n | n | n | n | n
COc1ccc(-n2c(Cc3cccn3C)nnc2SCC(=O)Nc2ccc(F)cc2F)cc1 | n | n | n | n | n | 55.3
COc1ccc(Br)cc1CNCCSc1nnnn1C | n | 100 | n | n | n | 55
CN(CC(=O)Nn1cnnc1)S(=O)(=O)c1ccccc1 | n | 73.0 | n | n | n | n
CCOCCCNC(=O)C1CCCN1C(=O)NC1CCCCC1 (stereo not drawn) | n | n | n | n | n | n
Cc1ccc(-n2sc3ccccc3c2=O)cc1S(=O)(=O)N1CCCCC1 | n | n | n | n | n | 89.1
COc1ccc(C(=O)O/N=C(/C)c2cccs2)cc1 | n | n | n | n | n | 91
Cn1cnnc1SCC(=O)Nc1ccc2nc(SCc3cccc4ccccc34)sc2c1 | n | 59 | n | n | n | n
SMILES | PostGolgi yeast | CYP2C19 inhib | PostGolgi ctrl | CYP2C9 act | CYP2C19 activ | CYP2C9 inh
CCCCn1cc(C(=O)c2cc(Br)ccc2O)cc(C#N)c1=O | n | 78 | n | n | n | 59
COc1ccc(N(C(=O)c2ccc(Br)o2)C2C=CS(=O)(=O)C2)cc1 (stereo not drawn) | n | n | n | n | n | n
COc1cc2[nH]c3c(N4CCN(c5ccccn5)CC4)ncnc3c2cc1OC | n | n | n | n | n | n
CCOc1cccc(CNn2cnnc2)c1OCc1ccccc1 | n | 56.8 | n | n | n | n
CCCCn1nnnc1SCC(=O)Nc1ccc(F)cc1 | n | 97 | n | n | n | 71
COc1cccc(OC)c1-c1nn2c(-c3cc(-c4ccccc4)n[nH]3)nnc2s1 | n | 56 | n | n | n | 57
